Source: PubChem BioAssay (NCATS)
Results filed as inconclusive are left out. A call without a number means that no potency is given here. The source made the active and inactive calls. The call rests on the fitted dose curve; in most records, active means well fitted inhibition curve with a large enough effect; inconclusive means small, poorly fitted or top-dose-only effect; inactive means no such curve, though single readings can be large or run the other way.
Potency means the concentration at half of the fitted maximal effect.

The compounds below were run against Rap guanine nucleotide exchange factor 4 (Homo sapiens) (UniProt Q8WZA2) (assay: Confirmatory qHTS for antagonist of cAMP-regulated guanine nucleotide exchange factor 4 (EPAC2) (AID 1645885; further: nearly all actives have a fitted effect of over 25% in size)). Conditions: EPAC2 Rap1B-BODIPY-GDP exchange fluorescence, biochemical; series mostly up to 12.7 µM.
Sequence of Rap guanine nucleotide exchange factor 4 (Homo sapiens) (Q8WZA2 whole entry, looked up): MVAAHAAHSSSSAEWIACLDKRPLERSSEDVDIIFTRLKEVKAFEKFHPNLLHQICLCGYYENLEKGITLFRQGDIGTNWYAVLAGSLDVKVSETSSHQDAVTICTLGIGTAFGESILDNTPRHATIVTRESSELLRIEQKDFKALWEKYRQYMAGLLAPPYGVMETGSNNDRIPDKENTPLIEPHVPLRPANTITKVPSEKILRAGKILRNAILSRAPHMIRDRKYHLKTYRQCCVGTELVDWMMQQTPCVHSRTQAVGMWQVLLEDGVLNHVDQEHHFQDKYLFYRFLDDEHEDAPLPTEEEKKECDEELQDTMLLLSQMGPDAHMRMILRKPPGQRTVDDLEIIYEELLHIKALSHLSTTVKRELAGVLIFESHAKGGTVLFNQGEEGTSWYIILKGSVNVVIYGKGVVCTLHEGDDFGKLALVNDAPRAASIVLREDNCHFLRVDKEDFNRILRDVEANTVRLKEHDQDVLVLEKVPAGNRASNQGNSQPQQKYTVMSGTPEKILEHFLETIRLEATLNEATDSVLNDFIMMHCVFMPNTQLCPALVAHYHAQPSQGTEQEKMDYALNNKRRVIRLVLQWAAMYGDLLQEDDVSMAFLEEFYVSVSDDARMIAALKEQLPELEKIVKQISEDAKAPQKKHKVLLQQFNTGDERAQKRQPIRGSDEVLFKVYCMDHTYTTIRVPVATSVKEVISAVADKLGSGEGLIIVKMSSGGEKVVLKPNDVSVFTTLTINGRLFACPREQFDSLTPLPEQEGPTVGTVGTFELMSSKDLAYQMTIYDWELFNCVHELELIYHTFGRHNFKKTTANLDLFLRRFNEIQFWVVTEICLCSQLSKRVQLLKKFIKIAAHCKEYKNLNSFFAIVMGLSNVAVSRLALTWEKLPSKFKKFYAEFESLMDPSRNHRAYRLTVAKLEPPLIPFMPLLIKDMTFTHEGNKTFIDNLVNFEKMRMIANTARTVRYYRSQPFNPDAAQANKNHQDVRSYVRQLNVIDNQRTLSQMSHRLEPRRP
With O=C1C=C(NS(=O)(=O)c2ccccc2)C(=O)c2ccccc21 the Potency was “inactive”.
In the case of Cc1ccccc1C(=O)Nc1cccc(C(=O)N/N=C/c2cc(Cl)cc([N+](=O)[O-])c2O)c1, the Potency is reported as “inactive”.
Nc1ccc2ccc(O)cc2c1 was tested, and the Potency was “inactive”.
Cc1ccc(Nc2c(-c3ccccn3)nc3cccc(C)n23)cc1 was tested, and the Potency was “inactive”.
With CC(=O)Nc1ccc(N(C(=O)Cn2nnc3ccccc32)C(C(=O)NC2CCCC2)c2ccc(O)c(O)c2)cc1 (stereo not given) the Potency was 95.3 µM (active).
For CCOC(=O)c1cnc2ccc(C(=O)OC)cc2c1Nc1ccccc1CC, the Potency was “inactive”.
In the case of COCCCNC(=O)C[C@@H]1C[C@@]2(C(=O)OC)CCCCC=C2N(Cc2cccc3ccccc23)C1=O, the Potency is reported as “inactive”.
For Cc1c(N=Cc2cc(Br)cc(Br)c2O)cccc1C(=O)O, the Potency was “inactive”.
For CCOC(=O)c1c(NC(=O)CSc2nnnn2-c2ccccc2OCC)sc2c1CC(C)(C)NC2(C)C, the Potency was “inactive”.
With CN(C)S(=O)(=O)c1cccc(COC(=O)Cc2c(F)cccc2Cl)c1 the Potency was “inactive”.
For O=C(Nc1cccc(S(=O)(=O)NC2=NCCCCC2)c1)c1cc(-c2ccc(Cl)cc2)nc2ccccc12, the Potency was “inactive”.
With Cc1cccc(Nc2nnc(-c3ccc(N4CCOCC4)c([N+](=O)[O-])c3)c3ccccc23)c1 the Potency was “inactive”.
With Cc1nnc(SCC(=O)NCc2ccccc2F)c2nn(-c3ccc(Cl)cc3)c(C)c12 the Potency was “inactive”.
COn1c2c(c3c4nonc4ccc31)CCCC2 was tested, and the Potency was “inactive”.
In the case of CC(C)(C)C1CCc2c(sc3nc(SCC(=O)O)nc(N)c23)C1 (stereo not given), the Potency is reported as “inactive”.
For CC(C)C1COC(c2cccn2Cc2ccccc2Cl)=N1 (stereo not given), the Potency was “inactive”.
With Cc1cccc(-c2nc3c(cnn3-c3ccccc3)c(=O)n2-c2cccc(Cl)c2)c1 the outcome was “inactive [at 12.7 µM]”.
With COc1ccc(-n2c(NC(=O)c3ccco3)c(C#N)c3nc4ccccc4nc32)cc1 the Potency was “inactive”.
In the case of O=S(=O)(c1ccc2c(c1)C(O)c1ccccc1CC2)C(F)(F)F (stereo not given), the Potency is reported as “inactive”.
With CCOc1ccccc1Oc1ncnc2c1oc1ccccc12 the outcome was “inactive [at 12.7 µM]”.
In the case of CN(CC(=O)Nc1cccc(F)c1)C(=O)c1cccc(S(=O)(=O)N2CC3(C)CC2CC(C)(C)C3)c1 (stereo not given), the Potency is reported as “inactive”.
For C=CCOC(=O)C1=C(C)NC(C)=C(C(=O)OCC=C)C1c1ccco1, the Potency was “inactive”.
In the case of O=C(CSc1nc(-c2ccccc2)nc2c1Cc1ccccc1O2)Nc1ccc(C(=O)O)cc1, the Potency is reported as “inactive”.
O=C(Nc1cccnc1)c1c(O)c2cccc3c2n(c1=O)CC3 was tested, and the Potency was “inactive”.
For CC1=NN(c2ccccc2)C(=O)C1=Cc1ccccc1, the Potency was “inactive”.
In the case of Cc1ccc(C(C[N+](=O)[O-])c2c(-c3ccccc3O)[nH][nH]c2=O)cc1 (stereo not given), the Potency is reported as 3.38 µM (active).
With CCCC1=C/C(=C/c2ccc(-c3ccccc3OC)o2)C(=O)O1 the Potency was “inactive”.
Cn1c(SCC(=O)c2cc(Cl)c(Cl)s2)nnc1-c1ccco1 was tested, and the Potency was “inactive”.
In the case of CC1=NN(c2ccc(C)c(C)c2)C(=O)C1C(c1cccc(O)c1)C1C(=O)N(c2ccc(C)c(C)c2)N=C1C (stereo not given), the Potency is reported as “inactive”.
For O=C(Nc1sc2c(c1C(=O)O)CCCC2)c1ccc(Cl)cc1, the Potency was “inactive”.
In the case of COc1ccccc1-c1nnc(SCC(=O)c2ccc(C3CCCCC3)cc2)n1Cc1ccco1, the Potency is reported as “inactive”.
For Cc1noc(C)c1COc1ccccc1C(=O)NC(C)c1ccc(Cl)cc1 (stereo not given), the Potency was 33.8 µM (active).
In the case of O=C(Nc1ccccc1)C1=C(O)CC(c2ccc(Cl)cc2)N2CCN=C12 (stereo not given), the Potency is reported as “inactive”.
In the case of Cc1cccn2c(=O)c3cc(C#N)c(=NC(=O)c4ccccc4)n(Cc4ccco4)c3nc12, the Potency is reported as “inactive”.
In the case of COc1cc(/C=C2\SC(=O)N(c3cccc(Cl)c3)C2=O)cc([N+](=O)[O-])c1O, the Potency is reported as “inactive”.
In the case of CCc1nc2c(OCC3CCCCC3)cccn2c1N(C)C(=O)c1ccc(C)cc1, the Potency is reported as “inactive”.
With COc1ccc(C2C=C(c3ccc(Br)cc3)Nc3nnnn32)c(OC)c1 (stereo not given) the Potency was “inactive”.
In the case of COc1cccc(/C=C2\SC(=S)NC2=O)c1OS(=O)(=O)c1ccc(NC(C)=O)cc1, the Potency is reported as “inactive”.
For COCCCn1c(=O)/c(=C\c2ccccc2OC(C)C)s/c1=C(/C#N)C(=O)Nc1ccc(C(=O)O)cc1, the Potency was “inactive”.
For CC(C)c1ccc(/C=C/C(=O)Nc2ccc(CN3CCOCC3)cc2)cc1, the Potency was 95.3 µM (active).
